What all share (experiment): PBM binding z-score (relative to random genomic background probes); higher = stronger binding; sequences stand for … in GC…GCGATTGACAGCGTAGAATGAAGG
Assay [1] relates to FXR:RXRa (NR concentration 270 nM, RXRa partner concentration 90 nM). In short, it runs like this:
(§1)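 Ligand-free nuclear receptor dimers were bound for 1 h to custom Agilent 4×180K protein-binding microarrays. Detection used antibodies against each partner (one per run). Binding z-scores rest on regression-normalized fluorescence, with random background probes as the reference.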

Assay [2] relates to LXRa:RXRa (NR concentration 270 nM, RXRa partner concentration 90 nM). Summed up:
as §1

Assay [3] deals with LXRa homodimer (NR concentration 270 nM). In short, it runs like this:
as §1

Assay [4] relates to LXRb:RXRa (NR concentration 270 nM, RXRa partner concentration 90 nM). Summed up: as §1
Assay [5] relates to LXRb homodimer (NR concentration 270 nM). In short, it runs like this:
as §1

The test system of assay [6] is PPARa:RXRa (NR concentration 270 nM, RXRa partner concentration 90 nM). Summed up:
as §1

Assay [7] has as its system PPARg:RXRa (NR concentration 180 nM, RXRa partner concentration 90 nM). Summed up: as §1
Assay [8] deals with PPARg:RXRa 270nM:90nM, anti-RXR (NR concentration 270 nM, RXRa partner concentration 90 nM). In short, it runs like this:
as §1

The test system of assay [9] is PPARg:RXRa 30nM:10nM, anti-RXR (NR concentration 30 nM, RXRa partner concentration 10 nM). Summed up:
as §1

In assay [10] the test system is PPARg:RXRa 90nM:30nM, anti-RXR (NR concentration 90 nM, RXRa partner concentration 30 nM). Summed up:
as §1

Assay [11] concerns PPARg:RXRa DBDmut IVT, anti-RXR (DBD mutation: RXRa K156A/R161A, NR concentration 270 nM, RXRa partner concentration 90 nM). In short, it runs like this: as §1
In assay [12] the test system is PPARg:RXRa IVT, anti-PPARg (NR concentration 270 nM, RXRa partner concentration 90 nM). Summed up:
as §1

In assay [13] the test system is PPARg DBDmut IVT, anti-PPARg (DBD mutation: PPARg1 K132A/R137A, NR concentration 270 nM). Summed up: as §1
In assay [14] the test system is PPARg homodimer (NR concentration 180 nM). In short, it runs like this:
as §1

Assay [15] relates to PXR:RXRa (NR concentration 270 nM, RXRa partner concentration 90 nM). In short, it runs like this: as §1
For assay [16], the system named is PXR homodimer (NR concentration 270 nM). Summed up:
as §1

Assay [17] deals with RARa:RXR (NR concentration 270 nM, RXRa partner concentration 90 nM). Summed up:
as §1

Assay [18] has as its system RARa homodimer (NR concentration 270 nM). In short, it runs like this: as §1
For assay [19], the system named is RARb:RXRa (NR concentration 270 nM, RXRa partner concentration 90 nM). Summed up:
as §1

As to ATATGTAGGTTAAGGTCATTCAGAAAGTAGGGAA, the PBM binding z-score was determined as 5.54 in assay [1]; 5.3 in [2]; 3.85 in assay [3]; 4.59 in assay [4]; 1.75 in [5]; 5.54 in [6]. Also, the PBM binding z-score came to 8.49 in assay [7]; 6.99 in assay [8]; 5.28 in assay [9]; 7.39 in assay [10]; 7.09 in assay [11]; 7.46 in assay [12]. In addition, the PBM binding z-score in [13] came to 2.29; in assay [14] it was 3.37; in assay [15], 4.99; in [16] it was 3.21; in assay [17], 4.73; in assay [18] it was 2.27. The sequence further had a PBM binding z-score in assay [19] of 4.35.
Consider CGAACTAGGTCACCAGGACAGTGGAGAGGTTGGA, for which the PBM binding z-score in assay [1] is 4.02; in assay [2], 2.46; in assay [3], 0.169; in [4] it was 1.58; in assay [5], -0.484; in assay [6] it was 5.13. The PBM binding z-score in [7] is 8.7; in [8], 7.06; in assay [9], 4.41; in [10] it was 6.57; in assay [11], 8.2; in assay [12], 8.98. Moreover, the PBM binding z-score in assay [13] was 4.11; in [14] it was 2.37; in assay [15] it was 1.37; in assay [16], -0.106; in assay [17] it was 2.81; in [18] it was 0.103. The PBM binding z-score in assay [19] stood at 4.39.
Turning to CGAACTAGGTCAAAGGACAGTGAGAGGCGACGTA, the PBM binding z-score in assay [1] is 4.2; in assay [2], 2.38; in [3], -0.449; in assay [4] it was 1.41; in assay [5] it was -0.441; in [6], 5.65. For the same sequence, the PBM binding z-score in assay [7] amounted to 10.3; in assay [8] it was 8.86; in [9] it was 8; in assay [10] it was 9.29; in assay [11], 7.99; in assay [12] it was 8.52. In addition, the PBM binding z-score is 1.52 in assay [13]; 1.96 in assay [14]; 0.82 in assay [15]; -0.246 in assay [16]; 2.11 in assay [17]; 0.479 in [18]. In assay [19], this sequence had a PBM binding z-score of 3.81.
On to CGAACTAGGTCAACAGGACAGTGAAGAGGTTGGA, for which the PBM binding z-score in [1] is 3.71; in [2], 2.37; in [3] it was 0.16; in [4], 1.55; in assay [5], -0.34; in assay [6], 4.7. The PBM binding z-score was found to be 7.52 in assay [7]; 6.53 in [8]; 4.22 in assay [9]; 6.18 in assay [10]; 8.18 in assay [11]; 8.23 in [12]. The PBM binding z-score in assay [13] was determined as 0.713; in assay [14], 1.93; in [15], 1.28; in [16] it was 0.261; in assay [17], 2.27; in assay [18], 0.467. Moreover, the PBM binding z-score in [19] stood at 4.23.
In the case of CGGACTAGGTCACCAGGACAGTGAAGAGGTTGGA, the PBM binding z-score in assay [1] was 3.78; in assay [2], 2.23; in assay [3], -0.177; in [4], 1.34; in [5] it was -0.742; in assay [6], 4.41. For the same sequence, the PBM binding z-score was determined as 8.1 in [7]; 6.5 in assay [8]; 4.18 in assay [9]; 5.97 in assay [10]; 7.92 in [11]; 8.27 in [12]. Also, the PBM binding z-score in assay [13] is 0.234; in assay [14] it was 1.95; in [15] it was 1.24; in [16] it was -0.197; in assay [17], 2.09; in assay [18], -0.221. In assay [19], this sequence registered a PBM binding z-score of 4.15.
As to CGACCTAGGTCAAAGGACAGTGAAAGGCGACGTA, the PBM binding z-score in assay [1] was 5.01; in [2], 3.27; in assay [3] it was -0.141; in [4], 2.32; in assay [5] it was -0.298; in [6] it was 4.33. Also, the PBM binding z-score in [7] was 5.72; in assay [8], 5.68; in assay [9], 3.14; in assay [10], 4.92; in [11] it was 3.69; in assay [12] it was 4. Moreover, the PBM binding z-score was -0.949 in assay [13]; 1.74 in assay [14]; 1.42 in assay [15]; -0.567 in assay [16]; 2.9 in [17]; -0.132 in assay [18]. Besides, in assay [19], the PBM binding z-score turned out to be 4.05.
In the case of CGAACTAGGTCAACGGACAGTGAAAGGCGACGTA, the PBM binding z-score in assay [1] is 3.7; in assay [2] it was 2.16; in assay [3] it was -0.117; in assay [4] it was 1.22; in assay [5], -0.431; in assay [6] it was 4.75. The PBM binding z-score is 8.09 in [7]; 6.86 in assay [8]; 4.42 in [9]; 6.52 in assay [10]; 8.1 in assay [11]; 8.37 in assay [12]. The PBM binding z-score in assay [13] was -0.094; in assay [14], 1.63; in assay [15] it was 0.839; in [16], -0.0597; in assay [17], 1.77; in [18], -0.351. Moreover, the PBM binding z-score in [19] turned out to be 3.89.

Source of the values: the supplement of paper PMC6555819.
